Assay results published in PubChem BioAssay AID1347426 (Functional Genomics Laboratory (NCATS/FGL), 2020).
Hit rate of the full screen: of about 31,000 sequences, about 1,400 (4.5%) were called active.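 How the source made its calls: active means median seed-adjusted z-score above 1 or below -1; inactive means the rest.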 Only a selection was taken, and actives are over-represented in it overall.

Assay: Novel Modifiers of Survival Motor Neuron (SMN) Protein: Gene Identification via Genome-wide siRNA Screen;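 further: luminescence tracks full-length SMN protein made from the SMN2 reporter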
Details: HEK293T SMN2-luciferase reporter, siRNA knockdown, 72 h; actives lie on both sides
Procedure, shortened: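 HEK293T cells stably expressing an SMN2 splicing/cDNA-luciferase reporter were reverse-transfected with a druggable-genome siRNA library and read by luminescence at 72 hours; hits defined by MAD score above 1.0 or below -1.0.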

| Sequence | median seed-adjusted z-score |
| --- | --- |
| GCAUCAACAAUAUCCGGGATT against FARSA | -0.158 (inactive) |
| CUAUCAUGGAAGAUGCUGATT against B3GNT4 | 0.124 (inactive) |
| GAGUCACAGUUGAAGAUCUTT against GOT2 | 0.205 (inactive) |
| CUAAGAAUCUGCUUAGUAATT against CLDN5 | 0 (inactive) |
| GUUACUCACAUUUUCUUUATT against AKR7A3 | 0.455 (inactive) |
| GGACUUGCUGGAAAGCACATT against NCALD | 0 (inactive) |
| GCAAUUGAAUAUUGGAGUUTT against MED17 | -2.06 (active) |
| GAGUAUCCAUCGGUAUCUATT against ZBTB11 | -0.105 (inactive) |
| CUUAAGAUCCCACACCUCATT against SLC39A4 | 0.0304 (inactive) |
| AGGUCAAUGUGACUUUCCATT against KCNJ10 | -0.0371 (inactive) |
| GGACACCUGUGAACCGCAUTT against ARID3A | -1.11 (active) |
| GCAGGGUGCACAUAUCAUUTT against VNN3 | 0.343 (inactive) |
| UUACUUUCCUAGUAAGCAATT against GNA12 | 0.598 (inactive) |
| GUUUGUGACUGUAACCAUUTT against CTBP1 | 0.105 (inactive) |
| GCAUUGGAACGAUUCUAAATT against CTPS2 | 1.08 (active) |
| GGGCUGUGAUCUUGUCGAATT against AGMAT | -0.0269 (inactive) |
| CAUUCACUGAGGCGACAGATT against ABCA9 | -0.139 (inactive) |
| GCAUGACUAUGUCAAGAAATT against MCM3 | 0.339 (inactive) |
| GGAAGGCAGAUGUAUCUUUTT against CMPK1 | -0.363 (inactive) |
| GGUUGAAAAGGAGUGCAAATT against CACYBP | -0.33 (inactive) |
| CGUGUAUUCUUUCACUAAUTT against MFSD1 | -0.0833 (inactive) |
| CCAGUGAUGUAAGUUCUUATT against GCG | -1.18 (active) |

| Sequence | median seed-adjusted z-score |
| --- | --- |
| UGAAGUUGCUGGACGCGUATT against DAD1 | -0.45 (inactive) |
| AGUUGGGAUUAAUACUUCATT against CCL7 | 0.23 (inactive) |
| CCCUUAGACUCUAAGCCCATT against HSD17B14 | 0.386 (inactive) |
| GUCUUUCAGGUGUACCCAUTT against GATA1 | 0.371 (inactive) |
| CGAUGUUGAAGUUACACCATT against ATP13A4 | -1.09 (active) |
| CUAUGGUAGCGACACUGCATT against LILRB1 | 0.539 (inactive) |
| GGAAGGAACCAUCCAGUAATT against POLR2L | -1.19 (active) |
| AGACCCAGCUAGAUUCUGATT against GPR152 | -0.9 (inactive) |
| GGGAGAACGUGACCAUCUATT against ICAM5 | -1 (active) |
| UGCGCAACCUUAAGAACAATT against PRAF2 | -0.326 (inactive) |
| GGUAAACGCAAAGCACUGATT against MAP2K4 | -0.366 (inactive) |
| GGAAUAACAGUUGUAGGAATT against TMTC3 | 0.266 (inactive) |
| GGAGGCAUUUGAAGUUCCATT against FARP1 | -0.487 (inactive) |
| GAAUGGUCGUGGAUUCACATT against MAPKAPK5 | 0.489 (inactive) |
| CAGCUUCAGGAGAAUGAAATT against PPP1CC | -0.344 (inactive) |
| CCUCGAGACUAUACGGUUATT against MED26 | -1.86 (active) |
| GGACUCAGGUCUCAUGUGATT against KRTAP5-7 | -0.279 (inactive) |
| GCAUUGCAGAGAACCGACATT against METTL7A | 0.278 (inactive) |
| GGAUUGCUUCUGACUCCGATT against ELK3 | -0.16 (inactive) |
| CAGACGUGAUGACAAGAUUTT against S100A7 | -0.253 (inactive) |
| GCACGUCGAGCAAUCCAAATT against MYOD1 | 0.309 (inactive) |
| CUGUUGCACUUCACAUUUUTT against TRIP13 | 1 (active) |

| Sequence | median seed-adjusted z-score |
| --- | --- |
| CAUUAUCUAUUCUAGACAATT against TTC18 | -1.15 (active) |
| GGACCUUGUUAACAGUGGATT against APOBEC1 | -0.323 (inactive) |
| CGGCUGGGUCUGUACCAAATT against TLX2 | -0.182 (inactive) |
| GCAUACGAUUUUAAGCGGATT against PTEN | -0.408 (inactive) |
| GCAACAAGACGGAAUUGGATT against SFRS3 | 2.74 (active) |
| GGAAGAACCAGAGUGUGAATT against C1RL | -0.148 (inactive) |
| CUCAGAGUGCAGAACCACATT against TRIM15 | 0.292 (inactive) |
| CGUCAUGAGCCUCUACGAATT against PTPN5 | 0.22 (inactive) |
| GAAAACCGCAGAUAAAGUATT against NFRKB | 0.787 (inactive) |
| GCAACUUCUUAAGACUAAATT against DBR1 | 0.438 (inactive) |
| GAAUCCUCCCAAUUGAUCATT against LSG1 | 1.31 (active) |
| CAAAGAACCUAUCCGCUUATT against GGA2 | -0.142 (inactive) |
| UGCUGGUGUUUAAACCCAUTT against C5AR1 | 0.366 (inactive) |
| CAACCUUCCUCGGACUAAUTT against SLC26A2 | -1.25 (active) |
| GCAGCAACAUUAUUGUCUUTT against CLDN17 | 0 (inactive) |
| GAAAUACAAGGAAUCUGAATT against TMTC4 | -1.16 (active) |
| GCAUUAAUAACAUUACGUUTT against ZNF236 | 0.683 (inactive) |
| GGCAGUUAAUGGAACAAUUTT against MTMR7 | -0.207 (inactive) |
| CCAAGACUCCAACCAUUUUTT against IKZF4 | -0.426 (inactive) |
| GCGUGGAAAUUGUACCCGUTT against MBNL3 | -0.189 (inactive) |
| CCCUCUCACUUGAAGAUCATT against HYAL1 | -0.163 (inactive) |
| UGAGUAUGCCUACCUCAAATT against HNF4A | -0.0274 (inactive) |

| Sequence | median seed-adjusted z-score |
| --- | --- |
| GCCCGAAAGAGAAAGCGAATT against POU5F1 | 0.0495 (inactive) |
| GCUUUUGCAUGGAUGUGCATT against ELTD1 | 0.387 (inactive) |
| CCAGACCUCAUGUCACAGATT against ZNF777 | 0.128 (inactive) |
| CCAUUCUUCUAGCAACUGATT against DDX47 | -0.398 (inactive) |
| GUUGCAAACUUAUCGAGGATT against CCT2 | -0.0508 (inactive) |
| GGGUUGUUUCAAUCUAACATT against HDAC2 | -1.27 (active) |
| GAAAUCAGCCUAUGGUUUATT against NME2 | -0.0728 (inactive) |
| GCAGUUUCGAAAUCAACGATT against TEX14 | -0.107 (inactive) |
| GGGACAUCCUUUCCGGAAATT against NDUFS3 | -0.54 (inactive) |
| GGACUUUGCUGCCUAAAUUTT against PIP5K1A | 0.0924 (inactive) |
| GCAUUUCGCUGUACAAGUUTT against IPO4 | -0.0188 (inactive) |
| GGUUGGAACUCGUUCCUCATT against NLGN4X | -0.1 (inactive) |
| GGAAGUACCUGAGUGUGCATT against MTCH1 | 0 (inactive) |
| AGGUGAAACUUCGAAGACATT against TRPM3 | -0.633 (inactive) |
| CACCUGUUCGUGUCCUUCATT against SCTR | -0.352 (inactive) |
| CCAAGUUAUUGCUAUCAGATT against PPCS | 0 (inactive) |
| GCUGAAUAUCUACACGGAATT against SLCO4A1 | -0.0802 (inactive) |
| CAAGAUGCUGGAUAAGGAATT against GYS1 | 0.874 (inactive) |
| GAACUAUCAGAGCAGUUUUTT against LONP2 | 1.52 (active) |
| GCGACUACCUGUUUCAACATT against PELO | 0.394 (inactive) |
| GCAAGACCACGCUCCUUUATT against ARL11 | 1 (active) |
| CCACCUUCCUUAUCGACAUTT against FZD8 | -0.177 (inactive) |

| Sequence | median seed-adjusted z-score |
| --- | --- |
| GGACUCUUCUUUAGCUUUATT against TSPAN31 | -1.13 (active) |
| CCAGUUCUUUAGGAUCUAUTT against GPR141 | -0.777 (inactive) |
| CAGUCCUACAGGUUCAUCATT against PIP5K1C | -0.13 (inactive) |
| ACACCAGCCUUGCACCUGATT against NCR1 | -0.26 (inactive) |
| GAAUGUUGACUCUACUGCATT against POLR3K | 0.504 (inactive) |
| AGAUCAUGACUUGUGCUGATT against SEZ6L2 | -0.331 (inactive) |
| GUGUCUCUGCUCUAAGUAATT against B4GALT1 | 0 (inactive) |
| GAAUAAGUGACUAUCCAAATT against SENP2 | 0 (inactive) |
| CGAUCAAUCCAACCGCACATT against MEIS3 | 0.207 (inactive) |
| ACACCUGCCUGGUAGAGAATT against FGFR4 | 0.0825 (inactive) |
| CAAGGUGUUUUACCUGAAATT against YWHAH | -0.125 (inactive) |
| AGCUCAACCGGUUUAAUAATT against SLC9A1 | 0 (inactive) |
| GCACCUGAAUGACACGCAATT against HOXD1 | 0.144 (inactive) |
| CAAGGUUGAUGGGCGUGUATT against HNRNPA3 | 0.915 (inactive) |
| CAUCCAGCCCUUAUACAAATT against RBM24 | 0.0471 (inactive) |
| GCCUACCCAUUUGUGAACATT against PEX12 | -0.129 (inactive) |
| GGAUUCAUCCGGUCCAGAUTT against PEX5L | 0.0982 (inactive) |
| GGACGAUCACUGUUGUGCATT against RBM22 | 0.0259 (inactive) |
| CAAUGUCCGUGAUCAUGAUTT against SARDH | -0.195 (inactive) |
| CCACCAAUGUAGUCUAUCATT against PAPSS2 | -0.201 (inactive) |
| CCUCAGUGUGGGUAUAAGATT against HIF1A | 0.228 (inactive) |
